Data on six compounds can be found in PubChem BioAssay (NCI).

Experiment [1] in a line: NCI Yeast Anticancer Drug Screen. Data for the rad50 strain (AID 155).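 Also: 0% = growth of vehicle-only cultures of the same strain.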 The conditions noted are these: S. cerevisiae rad50 strain growth inhibition, active compounds read high. In outline:
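Readout: growth inhibition relative to vehicle-treated cultures. Compound exposure was carried out in a genetically defined yeast strain deficient in DNA damage repair.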

The nature of experiment [2]: NCI Yeast Anticancer Drug Screen. Data for the mec2-1 strain (AID 157). The conditions noted are these: S. cerevisiae mec2-1 strain, active compounds read high. A digest of the protocol: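 Strain: mec2-1 (DNA repair/cell cycle alteration). Compound exposure, then growth measured; inhibition expressed relative to vehicle.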
Experiment [3] can be described thus: NCI Yeast Anticancer Drug Screen. Data for the sgs1 mgt1 strain (AID 161).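 Also: 0% = growth of cultures given vehicle only.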 The settings on record: S. cerevisiae sgs1 mgt1 strain, active compounds read high. In outline: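 Mutant yeast exposed to compound; growth scored against vehicle-only wells.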
The nature of experiment [4]: NCI Yeast Anticancer Drug Screen. Data for the cln2 rad14 strain (AID 165).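 Also: 0% = growth equal to vehicle treated cultures.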 The conditions noted are these: S. cerevisiae cln2 rad14 strain, active compounds read high. A digest of the protocol: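 Compounds are applied to the cln2 rad14 yeast strain, and growth is then compared with that of vehicle-treated cultures to give inhibition.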
Experiment [5] is described as follows: NCI Yeast Anticancer Drug Screen. Data for the bub3 strain (AID 167). The conditions noted are these: S. cerevisiae bub3 mutant strain, active compounds read high. In outline:
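Readout: yeast growth inhibition, expressed relative to vehicle-only wells. The test organism is a mutant strain from a panel with lesions in DNA repair or checkpoint genes.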

Experiment [6] can be described thus: NCI Yeast Anticancer Drug Screen. Data for the mlh1 rad18 strain (AID 175). The settings on record: S. cerevisiae mlh1 rad18 strain growth inhibition, active compounds read high. In outline:
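Read-out is yeast growth inhibition, calculated against vehicle-only controls. The compound was applied to a strain engineered with DNA damage repair alterations.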

Where [7] appears, read: at 5.0 µM (retest, dose inferred, filed as 0.5).
[8] abbreviates: at 50.0 µM (retest, dose inferred, filed as 5.0).

This is part of a sample that, as a whole, favours compounds with a hit. Of some 79,000 tested, about 15% had one in any assay. Values without a mark were called inactive. Activity calls are given as the source filed them. Rule as the data show it: active = growth inhibition above about 70%; inactive = the rest.

With `Cc1cc2nc3c(C)c4ccccc4c(C)n3c2cc1C`, the growth inhibition is 82% (active) in experiment [1] (setting [7]); 93% (active) in experiment [1] (setting [8]); 80.8% (active) in experiment [1] (at 50.0 µM); 69% in experiment [2] (setting [7]); 96% (active) in experiment [2] (setting [8]); 87.8% (active) in experiment [2] (at 50.0 µM). In addition, the growth inhibition was 72% (active) in experiment [3] (setting [7]); 50% in experiment [3] (setting [8]); 85.3% (active) in experiment [3] (at 50.0 µM); 73% (active) in experiment [4] (setting [7]); 94% (active) in experiment [4] (setting [8]); 83.4% (active) in experiment [4] (at 50.0 µM). In addition, the growth inhibition in experiment [5] (setting [7]) was 75% (active); in experiment [5] (setting [8]), 94% (active); in experiment [5] (at 50.0 µM) it was 86.4% (active); in experiment [6] (setting [7]), 81% (active); in experiment [6] (setting [8]), 95% (active); in experiment [6] (at 50.0 µM), 79.3% (active).

As for `NS(=O)(=O)c1ccc(Nc2c3ccccc3nc3c(C(=O)NC(CO)(CO)CO)cccc23)cc1`, the growth inhibition was -14% in experiment [1] (setting [7]); 24% in experiment [1] (setting [8]); 18.9% in experiment [1] (at 50.0 µM); -11% in experiment [2] (setting [7]); -10% in experiment [2] (setting [8]); -1% in experiment [2] (at 50.0 µM). The growth inhibition in experiment [3] (setting [7]) is -5%; in experiment [3] (setting [8]), -13%; in experiment [3] (at 50.0 µM), 15.3%; in experiment [4] (setting [7]) it was 25%; in experiment [4] (setting [8]), -10%; in experiment [4] (at 50.0 µM), 45.5%. For the same compound, the growth inhibition in experiment [5] (setting [7]) is -9%; in experiment [5] (setting [8]), -8%; in experiment [5] (at 50.0 µM), 12.9%; in experiment [6] (setting [7]) it was -14%; in experiment [6] (setting [8]), 9%; in experiment [6] (at 50.0 µM), 15.9%.

Regarding `CSc1ccc(C(=O)C(=O)c2ccc(SC)s2)s1`, the growth inhibition in experiment [1] (setting [7]) was 14%; in experiment [1] (setting [8]) it was 11%; in experiment [1] (at 50.0 µM) it was 26.6%; in experiment [2] (setting [7]), -15%; in experiment [2] (setting [8]), -8%; in experiment [2] (at 50.0 µM), 39.5%. In addition, the growth inhibition in experiment [3] (setting [7]) is 14%; in experiment [3] (setting [8]), 14%; in experiment [3] (at 50.0 µM), 73.8% (active); in experiment [4] (setting [7]), 0%; in experiment [4] (setting [8]), 37%; in experiment [4] (at 50.0 µM), 76.7% (active). Further, the growth inhibition in experiment [5] (setting [7]) was -2%; in experiment [5] (setting [8]), 9%; in experiment [5] (at 50.0 µM) it was 48.7%; in experiment [6] (setting [7]) it was 4%; in experiment [6] (setting [8]), 2%; in experiment [6] (at 50.0 µM), -1.7%.

For `COC(OC)C1C2C3C=CC(C4C(=O)OC(=O)C34)C12` (stereo not drawn), the growth inhibition was -5% in experiment [1] (setting [7]); 0% in experiment [1] (setting [8]); 76.5% (active) in experiment [1] (at 50.0 µM); -16% in experiment [2] (setting [7]); -4% in experiment [2] (setting [8]); 98.4% (active) in experiment [2] (at 50.0 µM). The growth inhibition in experiment [3] (setting [7]) was -15%; in experiment [3] (setting [8]), -13%; in experiment [3] (at 50.0 µM), 29.4%; in experiment [4] (setting [7]) it was -2%; in experiment [4] (setting [8]), -5%; in experiment [4] (at 50.0 µM) it was 98.3% (active). Moreover, the growth inhibition was 0% in experiment [5] (setting [7]); 14% in experiment [5] (setting [8]); 97.2% (active) in experiment [5] (at 50.0 µM); 6% in experiment [6] (setting [7]); 2% in experiment [6] (setting [8]); 98.6% (active) in experiment [6] (at 50.0 µM).

Take `O=S(=O)(Nc1ccccc1)c1ccccc1CC(O)(c1ccccc1)c1ccccc1`: the growth inhibition is 46% in experiment [1] (setting [7]); 90% (active) in experiment [1] (setting [8]); 90% (active) in experiment [1] (at 50.0 µM); 67% in experiment [2] (setting [7]); 94% (active) in experiment [2] (setting [8]); 93% (active) in experiment [2] (at 50.0 µM). Further, the growth inhibition in experiment [3] (setting [7]) was 98% (active); in experiment [3] (setting [8]) it was 94% (active); in experiment [3] (at 50.0 µM), 91.2% (active); in experiment [4] (setting [7]) it was 59%; in experiment [4] (setting [8]), 89% (active); in experiment [4] (at 50.0 µM) it was 90.4% (active). Besides, the growth inhibition in experiment [5] (setting [7]) was 40%; in experiment [5] (setting [8]), 90% (active); in experiment [5] (at 50.0 µM) it was 90.4% (active); in experiment [6] (setting [7]), 90% (active); in experiment [6] (setting [8]) it was 90% (active); in experiment [6] (at 50.0 µM), 89.2% (active).

As to `O=C(O)CCCNc1ncc2c(n1)-c1ccccc1OC2`, the growth inhibition in experiment [1] (setting [7]) was 19%; in experiment [1] (setting [8]), 7%; in experiment [1] (at 50.0 µM) it was 65.5%; in experiment [2] (setting [7]), 11%; in experiment [2] (setting [8]), 9%; in experiment [2] (at 50.0 µM), 51%. The growth inhibition is 8% in experiment [3] (setting [7]); 12% in experiment [3] (setting [8]); -3.35% in experiment [3] (at 50.0 µM); 20% in experiment [4] (setting [7]); 15% in experiment [4] (setting [8]); -26% in experiment [4] (at 50.0 µM). Besides, the growth inhibition in experiment [5] (setting [7]) was 14%; in experiment [5] (setting [8]), 8%; in experiment [5] (at 50.0 µM) it was -22.9%; in experiment [6] (setting [7]), 12%; in experiment [6] (setting [8]) it was 9%; in experiment [6] (at 50.0 µM), -9.3%.
